± gives the uncertainty stated by the source.
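Further: viable cell number estimated from Alamar Blue fluorescence read at 560/90, part of a single-dose primary screen of an FDA-approved drug library.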

The subject of the experiment is U87. Kind of experiment: cell viability relative to vehicle control; higher = less growth inhibition (less active). The note with it: 10 µM; 72 h.
Take `C=C1/C(=C\C=C2/CCC[C@]3(C)[C@@H]([C@H](C)CCCC(C)(C)O)CC[C@@H]23)C[C@@H](O)C[C@@H]1O`: the cell viability was found to be 105 ± 2.2%. Under `Oc1ccc(/C=C/c2cc(O)cc(O)c2)cc1` [resveratrol] stands 100.5 ± 0.97%.

Regarding `CCS(=O)(=O)CCn1c([N+](=O)[O-])cnc1C`, the cell viability worked out at 101 ± 1.7%. Consider `CCOC(=O)C1=C(C)NC(C)=C(C(=O)OCC)C1c1ccccc1/C=C/C(=O)OC(C)(C)C`, for which the cell viability was determined as 98.85 ± 0.96%. For `CC(COc1ccccc1Cc1ccccc1)N1CCCCC1` (centres undefined) the value was 102.4 ± 0.48%. Regarding `C[C@@H](c1ncncc1F)[C@](O)(Cn1cncn1)c1ccc(F)cc1F`, the cell viability is 106 ± 1.7%. On to `CCN1CC(CCN2CCOCC2)C(c2ccccc2)(c2ccccc2)C1=O` (centres undefined), for which the cell viability came out at 104 ± 1.3%. As to `CC(=O)Nc1ccc(CC(=O)O)cc1`, the cell viability is 100 ± 1.1%. With `CNCC[C@H](Oc1cccc2ccccc12)c1cccs1` [Duloxetine], the cell viability worked out at 104 ± 1.9%. As to `Cc1nccn1CC1CCc2c(c3ccccc3n2C)C1=O` (centres undefined) [Ondansetron], the cell viability came out at 99.8 ± 1.5%.

On to `O=[N+]([O-])c1cccc2cn[nH]c12`, for which the cell viability was 107 ± 1.1%. As to `CC(C)c1nc(CN(C)C(=O)N[C@H](C(=O)N[C@@H](Cc2ccccc2)C[C@H](O)[C@H](Cc2ccccc2)NC(=O)OCc2cncs2)C(C)C)cs1`, the cell viability came out at 102 ± 3%. Regarding `Cc1cc2c(s1)Nc1ccccc1N=C2N1CCN(C)CC1`, the cell viability stood at 108 ± 1.7%. As to `COc1ccc2cc([C@H](C)C(=O)O)ccc2c1`, the cell viability worked out at 106 ± 1.4%. As for `Nc1nc(N)nc(-c2cc(Cl)ccc2Cl)n1`, the cell viability was found to be 95.63 ± 0.69%. Take `CC[C@]1(O)C[C@H]2CN(CCc3c([nH]c4ccccc34)[C@@](C(=O)OC)(c3cc4c(cc3OC)N(C=O)[C@H]3[C@@](O)(C(=O)OC)[C@H](OC(C)=O)[C@]5(CC)C=CCN6CC[C@]43[C@@H]65)C2)C1`: the cell viability was 25.9 ± 3.1%.

Take `O=c1c(O[C@@H]2O[C@H](CO)[C@H](O)[C@H](O)[C@H]2O)c(-c2ccc(O)c(O)c2)oc2cc(O)cc(O)c12`: the cell viability came to 106 ± 1.8%. Consider `Nc1ccc2cn[nH]c2c1`, for which the cell viability was 108 ± 2.4%.

In the case of `COc1nc(C)nc(Cl)c1NC1=NCCN1`, the cell viability worked out at 102 ± 1.7%.

Turning to `O=C(O)Cc1ccccc1Nc1c(Cl)cccc1Cl`, the cell viability is 105.9 ± 0.17%. As to `OC[C@H]1O[C@@H](n2cnc3c(N[C@H]4CCC[C@@H]4O)ncnc32)[C@@H](O)C1O` (stereo partly drawn) [Adenosine, N-(2-hydroxycyclopentyl)-, (1S-trans)- [CAS]], the cell viability was 110.8 ± 0.42%. On to `CC(=O)NC[C@H]1CN(c2ccc(N3CCOCC3)c(F)c2)C(=O)O1`, for which the cell viability amounted to 103 ± 1.8%. In the case of `CCCN[C@H]1CCc2nc(N)sc2C1`, the cell viability was found to be 105 ± 1.9%. Under `C#C[C@]1(O)CC[C@H]2[C@@H]3CCc4cc(OC)ccc4[C@H]3CC[C@@]21C` stands 102.9 ± 0.33%.

Regarding `CN1CCN(CCCN2c3ccccc3Sc3ccc(C(F)(F)F)cc32)CC1` [Trifluoperazine], the cell viability is 103 ± 0.17%. As for `COc1ccc(C(=O)NCc2ccc(OCCN(C)C)cc2)cc1OC`, the cell viability is 95.8 ± 3.2%. For `CC1CNc2c(cccc2S(=O)(=O)N[C@@H](CCCNC(=N)N)C(=O)N2CC[C@@H](C)C[C@@H]2C(=O)O)C1` (some centres undefined) the value was 105 ± 2.8%. Under `O=c1[nH]c(=O)n(C2CCCO2)cc1F` (centres undefined) stands 96.728 ± 0.044%; under `CCC(C)n1ncn(-c2ccc(N3CCN(c4ccc(OCC5COC(Cn6cncn6)(c6ccc(Cl)cc6Cl)O5)cc4)CC3)cc2)c1=O` (centres undefined), 21.4 ± 2.1%.

Take `Nc1ccn([C@H]2CC[C@@H](CO)O2)c(=O)n1`: the cell viability was determined as 100 ± 2.5%. Regarding `C[C@]12C=CC(=O)C=C1CC[C@@H]1[C@@H]2[C@@H](O)C[C@@]2(C)[C@H]1CC[C@]2(O)C(=O)COC(=O)CCC(=O)O`, the cell viability turned out to be 104 ± 0.49%.

As to `CC1(C)S[C@@H]2[C@H](/N=C/N3CCCCCC3)C(=O)N2[C@H]1C(=O)O`, the cell viability is 104 ± 2.1%. With `Cc1ncc([N+](=O)[O-])n1CCO`, the cell viability is 104 ± 1.2%.

Consider `Cc1cn([C@H]2C=C[C@@H](CO)O2)c(=O)[nH]c1=O`, for which the cell viability was 105 ± 3%. `NC(N)=Nc1nc(CSCC/C(N)=N/S(N)(=O)=O)cs1`: the cell viability came to 98.4 ± 9.8%. Consider `Cc1nc2n(c(=O)c1CCN1CCC(c3noc4cc(F)ccc34)CC1)CCCC2`, for which the cell viability came out at 108 ± 1.7%. On to `CN1CCC(=C2c3ccccc3CC(=O)c3sccc32)CC1`, for which the cell viability stood at 109 ± 3.3%. Regarding `CO[C@H]1/C=C/O[C@@]2(C)Oc3c(C)c(O)c4c(O)c(c5c(nc6cc(C)ccn65)c4c3C2=O)NC(=O)/C(C)=C\C=C\[C@H](C)[C@H](O)[C@@H](C)[C@@H](O)[C@@H](C)[C@H](OC(C)=O)[C@@H]1C`, the cell viability worked out at 96.1 ± 1.3%. In the case of `CN(C)CC/C=C1/c2ccccc2COc2ccc(CC(=O)O)cc21`, the cell viability amounted to 95.88 ± 0.86%.

(Values after the supplement of paper PMC3898565.)
